“And” between values parts separate entries of the source, which are not always exact repeats. Equal values may be shown once. Inconclusive results are not listed. The source made the active and inactive calls. Unless noted, calls follow the shape of the dose curve; as a rule, active = well fitted curve in the direction sought with a large enough effect; inconclusive = small, poorly fitted or top-dose-only effect, or another doubt; inactive = no such curve, though single readings can be large; an effect the other way counts as inactive or inconclusive.

Assay [1] can be described thus: Primary qHTS for inhibitors of nuclear receptor binding SET domain protein 2 (NSD2) in an RCH-ACV wild type WT cells (2C) (AID 1645877). Also: nearly all actives have a fitted effect of over 70% in size. Also: potency is read from the fitted curve at half-maximal effect.
Assay [2] in a line: NCATS anti-infectives library activity on HEK293 viability as a counter-qHTS vs the C. elegans viability qHTS (AID 1745854).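 Also: HEK293 cells exposed to compounds for 24 hr before the viability read; % is scaled to controls: 0 for no effect and ±100 for the full control effect.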 The procedure, abridged:
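Counter-screen for cytotoxicity: HEK293, 24 hr, 37C, compounds up to 41.7 uM final (a dilution series, 1:5). Readout CellTiter-Glo luminescence, 10 min RT. Digitonin control, 83.3 uM final.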

The target in assay [3] is Glutathione peroxidase 1 (Homo sapiens) (UniProt P07203). As to the kind of experiment: Primary qHTS Assay for Inhibitors of Recombinant Selenoprotein Glutathione Peroxidase 1 (GPX1) (AID 1845191). Also: nearly all actives have a fitted effect of over 65% in size. In a few lines: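 NADPH consumption tracked by fluorescence at 340/450 nm between t=0 and t=15 min, room temperature. Final mix: 10 nM GPX1, 100 nM glutathione reductase, 1 mM GSH, 0.5 mM NADPH, 0.5 mM cumene hydroperoxide, 0.01% BSA; 30 min compound–enzyme preincubation.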
In general terms: In qHTS, concentration-response curves come from the screen itself.

The target of assay [4] is Phospholipid hydroperoxide glutathione peroxidase GPX4 (Homo sapiens) (UniProt P36969). As to the kind of experiment: Primary qHTS Assay for Inhibitors of Recombinant Selenoprotein Glutathione Peroxidase 4 (GPX4) (AID 1845192). Also: % is scaled to controls: 0 for no effect and ±100 for the full control effect; nearly all actives have a fitted effect of over 65% in size. In a few lines:
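NADPH consumption followed by fluorescence at 340/450 nm, t=0 and after 15 min at room temperature. Reaction started with cumene hydroperoxide (0.5 mM final) after 30 min compound–GPX4 preincubation; final 200 nM GPX4, 100 nM GR, 1 mM GSH, 0.5 mM NADPH.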

Assay [5] addresses Luciferin 4-monooxygenase (Photinus pyralis) (UniProt P08659). As to the kind of experiment: Primary firefly luciferase (FLuc) qHTS assay for identification of artifact compounds. (AID 1845220). Also: nearly all actives have a fitted effect of over 60% in size.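 As to activity change, negative = inhibition: plate controls were DMSO vehicle for no effect and no enzyme for full effect.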 In a few lines: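 Compounds sat 15 min at room temperature with 10 uM luciferin and 10 uM ATP (pH 7.6 Tris acetate). Firefly luciferase (10 nM final) was then added, and luminescence was read 5 min later. Data normalized to no-enzyme and DMSO controls were Hill-fitted.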

Assay [6] is described as follows: Primary fluorescence-based thiol-reactive (MSTI) qHTS assay for identification of artifact compounds. (AID 1845221).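 Also: thiol-reactive compounds lower the probe fluorescence signal; nearly all actives have a fitted effect of over 65% in size.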 In a few lines: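 One-hour, room-temperature, dark incubation of compound with 4 uM MSTI in PBS (pH 7.4, 2% DMSO) precedes a fluorescence read at 525 nm excitation, 598 nm emission; Hill-equation fitting yields concentration-response values.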
Assay [7] deals with Nanoluciferase (engineered Oplophorus gracilirostris luciferase). The assay can be described thus: Primary Nanoluciferase (NLuc) qHTS assay for identification of artifact compounds. (AID 1845222).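 Also: 0% = DMSO and -100% = no enzyme.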 The procedure, abridged: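 Luminescence from secreted NLuc (filtered, 1:55-diluted S16 cell medium) read 5 min after Nano-Glo substrate; compounds preincubated 15 min, RT. Hill fits of inhibition normalized to DMSO and no-enzyme.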

Assay [8] is described as follows: Primary redox qHTS assay for identification of artifact compounds. (AID 1845223).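 Also: 0% = DMSO and 100% = reference compound.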 The procedure, abridged: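 Redox-cycling detection via DTT (250 uM final) oxidation coupled to Amplex Red (25 uM)/HRP (250 mU/mL) in HBSS. 15 min preincubation plus 30 min after DTT, room temperature. Ex/Em 525/598 nm; 4-parameter Hill fit against DMSO and 10 uM DA3003.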
Assay [9] has as its target Catechol O-methyltransferase (Homo sapiens) (UniProt P21964). As to the kind of experiment: Confirmatory Screen for Target Class Profiling of Small Molecule Inhibitors of Methyltransferases (AID 1745852; calls by dose curve; as to activity change, negative = inhibition: % is scaled to controls: 0 for no effect and ±100 for the full control effect). The following applies: MTase-Glo luminescence, SAH detection, recombinant enzyme; measured here: COMT max response; stronger effect = lower value.
For assay [10], the target named is Guanidinoacetate N-methyltransferase (Homo sapiens) (UniProt Q14353). The description is as above. The following applies: activity change, negative = inhibition: at 57.3 µM (top of the series) unless noted.
Assay [11] deals with Nicotinamide N-methyltransferase (Homo sapiens) (UniProt P40261). Described as above. The following applies: MTase-Glo luminescence, SAH detection, recombinant enzyme; measured here: NNMT max response; stronger effect = lower value.
Assay [12] concerns the target Phenylethanolamine N-methyltransferase (Homo sapiens) (UniProt P11086). The description is as above. The following applies: MTase-Glo luminescence, SAH detection, recombinant enzyme; measured here: PNMT max response; stronger effect = lower value.
Assay [13] concerns the target Metallo-beta-lactamase type 2 (Klebsiella pneumoniae) (UniProt C7C422). The assay can be described thus: qHTS to identify inhibitors of the New Delhi Metallo-beta-lactamase (NDM): assay validation screen against the NCATS LOPAC Collection (AID 1794843).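 Also: nitrocefin turnover by NDM-1 measured as 485 nm absorbance at plateau; % is scaled to controls: 0 for no effect and ±100 for the full control effect.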 In a few lines:
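Enzyme 2 nM final, 50 mM HEPES pH 7.0, 1 uM ZnSO4, 0.01% Tween20; cpds in DMSO, preincub w/ enzyme; + nitrocefin (50 uM stock); A485 at plateau; no-enzyme column as blank.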

Assay [14] in a line: Viability counterscreen for antagonist of constitutive androstane receptor (CAR) against the NCATS DSHEA and TCM libraries (AID 1794837).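 Also: compound exposure lasted 24 h before viability reading; 0% is about no effect.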 In a few lines: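 Cells: HepG2 line carrying CYP2B6 reporter and hCAR, seeded and attached 5 h. Then pin-transferred test substances plus agonist CITCO at 48 uM final; 24 h incubation; fluorogenic viability reagent, 1 h.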
On the technique in general: The purpose of a counterscreen is to sort out artefacts and off-target activity.

A short description of assay [15]: Viability counterscreen for agonist of constitutive androstane receptor (CAR) against the NCATS DSHEA and TCM libraries (AID 1794838).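 Also: HepG2 cells with CYP2B6 reporter and hCAR plus 0.75 µM PK11195 antagonist; 0% is about no effect.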 The procedure, abridged:
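Cell health was measured as CellTiter-Fluor signal in HepG2-CYP2B6-hCAR cells treated for 24 h with substances alongside the hCAR antagonist PK11195 (0.75 uM final).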

Assay [16] has as its target Nuclear receptor subfamily 1 group I member 3 (Homo sapiens) (UniProt Q14994). As to the kind of experiment: Primary qHTS for agonist of constitutive androstane receptor (CAR) against the NCATS DSHEA and TCM libraries (AID 1794839).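 Also: HepG2 cells expressing human CAR with a CYP2B6 reporter plus PK11195 antagonist; luciferase reporter luminescence read with ONE-Glo; 0% is about no effect.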 In a few lines: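 qHTS, agonist mode: HepG2-CYP2B6-hCAR, 2,500 cells/well, 5 h attach; cpds + PK11195 0.75 µM final; 24 h, 37 °C, 5% CO2. Readouts: CellTiter-Fluor (405/540 nm), then ONE-Glo luminescence.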

Assay [17] can be described thus: HepG2 viability counterscreen (readout 2: ATP content) against the NCATS DSHEA and TCM libraries (AID 1794840). Also: 0% is about no effect. The procedure, abridged:
(§1)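 Same wells read twice: first fluorescence from cleaved GF-AFC substrate (25 uM final, 30 min, 37C) for live-cell protease, then CellTiter-Glo luminescence after 30 min at room temperature for ATP. HepG2 cells were exposed ~24 h to substances.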

Assay [18] is described as follows: HepG2 viability counterscreen (readout 1: protease activity) against the NCATS DSHEA and TCM libraries (AID 1794841).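 Also: cells exposed to compounds for about 24 h before the protease read; 0% is about no effect.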 The procedure, abridged: as §1
Assay [19] deals with Cytochrome P450 3A4 (Homo sapiens) (UniProt P08684). As to the kind of experiment: qHTS for inhibitors of CYP3A4 against the NCATS DSHEA and TCM libraries (AID 1919971).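 Also: % is scaled to controls: 0 for no effect and ±100 for the full control effect; inhibition lowers luminescence from luciferin made by CYP3A4.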 In a few lines:
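Concentration-response screening with isoform-matched pro-luciferin substrates. The CYP reaction was initiated by NADPH regenerating solution and ran 30-45 min in darkness at room temperature.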

Assay [20] can be described thus: NCATS anti-infectives library activity on the primary C. elegans qHTS viability assay (AID 1745855; calls by dose curve). In a few lines:
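GFP read-out by 488 nm laser cytometry at day 0, 3 and 7, gated on object perimeter, area and peak intensity, scored viability of PE254-GFP-FLuc worms exposed to compound in S medium with bacterial capsules at 21 °C.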

Chain of Glutathione peroxidase 1 (Homo sapiens) (P07203 whole entry, looked up): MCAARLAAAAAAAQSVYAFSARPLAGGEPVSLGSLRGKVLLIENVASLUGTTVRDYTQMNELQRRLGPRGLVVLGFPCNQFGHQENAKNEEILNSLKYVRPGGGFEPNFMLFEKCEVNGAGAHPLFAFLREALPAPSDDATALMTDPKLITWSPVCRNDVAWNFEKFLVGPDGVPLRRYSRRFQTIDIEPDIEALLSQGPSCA
Chain of Phospholipid hydroperoxide glutathione peroxidase GPX4 (Homo sapiens) (P36969 whole entry, looked up): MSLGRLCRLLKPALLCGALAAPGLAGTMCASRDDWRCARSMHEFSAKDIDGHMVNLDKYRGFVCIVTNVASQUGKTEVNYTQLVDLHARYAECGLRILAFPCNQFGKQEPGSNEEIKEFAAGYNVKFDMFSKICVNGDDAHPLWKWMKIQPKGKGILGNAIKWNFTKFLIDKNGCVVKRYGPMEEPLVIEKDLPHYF
Chain of Nicotinamide N-methyltransferase (Homo sapiens) (P40261 whole entry, looked up): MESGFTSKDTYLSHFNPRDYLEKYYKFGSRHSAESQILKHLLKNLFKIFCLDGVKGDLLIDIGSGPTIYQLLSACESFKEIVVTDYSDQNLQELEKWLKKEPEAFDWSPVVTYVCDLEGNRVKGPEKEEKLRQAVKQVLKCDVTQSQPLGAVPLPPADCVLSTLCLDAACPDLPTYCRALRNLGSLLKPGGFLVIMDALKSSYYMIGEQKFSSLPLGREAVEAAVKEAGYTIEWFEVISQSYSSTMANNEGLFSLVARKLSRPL
Chain of Catechol O-methyltransferase (Homo sapiens) (P21964 whole entry, looked up): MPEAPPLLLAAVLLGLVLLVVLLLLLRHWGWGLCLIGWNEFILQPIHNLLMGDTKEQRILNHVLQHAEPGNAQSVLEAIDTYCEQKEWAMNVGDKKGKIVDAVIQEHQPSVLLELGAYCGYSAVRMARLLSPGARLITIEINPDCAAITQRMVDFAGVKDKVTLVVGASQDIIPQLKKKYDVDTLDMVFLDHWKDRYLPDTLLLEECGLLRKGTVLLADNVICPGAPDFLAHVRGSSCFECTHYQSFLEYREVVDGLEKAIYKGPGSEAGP
Chain of Phenylethanolamine N-methyltransferase (Homo sapiens) (P11086 whole entry, looked up): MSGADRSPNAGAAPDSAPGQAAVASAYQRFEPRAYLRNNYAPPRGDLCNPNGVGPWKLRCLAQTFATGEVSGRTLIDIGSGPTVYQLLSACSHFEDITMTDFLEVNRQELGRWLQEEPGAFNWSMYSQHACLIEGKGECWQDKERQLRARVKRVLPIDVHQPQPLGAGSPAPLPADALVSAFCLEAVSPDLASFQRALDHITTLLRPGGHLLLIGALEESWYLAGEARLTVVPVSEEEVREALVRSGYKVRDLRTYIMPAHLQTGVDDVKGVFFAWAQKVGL
Chain of Nuclear receptor subfamily 1 group I member 3 (Homo sapiens) (Q14994 whole entry, looked up): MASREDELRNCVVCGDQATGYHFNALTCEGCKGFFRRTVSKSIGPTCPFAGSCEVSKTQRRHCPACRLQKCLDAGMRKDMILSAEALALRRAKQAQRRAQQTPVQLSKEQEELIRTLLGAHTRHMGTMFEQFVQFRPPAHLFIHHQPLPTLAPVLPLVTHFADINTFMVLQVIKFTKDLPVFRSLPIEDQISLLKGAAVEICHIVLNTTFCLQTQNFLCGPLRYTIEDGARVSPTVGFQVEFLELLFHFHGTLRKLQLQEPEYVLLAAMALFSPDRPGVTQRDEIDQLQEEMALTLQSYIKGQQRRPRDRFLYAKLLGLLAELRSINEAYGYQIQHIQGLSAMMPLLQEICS
Chain of Metallo-beta-lactamase type 2 (Klebsiella pneumoniae) (C7C422 whole entry, looked up): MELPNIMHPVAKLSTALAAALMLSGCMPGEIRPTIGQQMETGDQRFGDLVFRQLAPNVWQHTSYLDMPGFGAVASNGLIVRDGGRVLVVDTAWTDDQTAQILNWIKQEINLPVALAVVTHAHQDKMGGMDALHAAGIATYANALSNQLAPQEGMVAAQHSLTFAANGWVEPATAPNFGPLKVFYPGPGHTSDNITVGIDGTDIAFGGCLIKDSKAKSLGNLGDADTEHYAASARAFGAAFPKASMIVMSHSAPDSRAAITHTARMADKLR
Chain of Cytochrome P450 3A4 (Homo sapiens) (P08684 whole entry, looked up, canonical isoform): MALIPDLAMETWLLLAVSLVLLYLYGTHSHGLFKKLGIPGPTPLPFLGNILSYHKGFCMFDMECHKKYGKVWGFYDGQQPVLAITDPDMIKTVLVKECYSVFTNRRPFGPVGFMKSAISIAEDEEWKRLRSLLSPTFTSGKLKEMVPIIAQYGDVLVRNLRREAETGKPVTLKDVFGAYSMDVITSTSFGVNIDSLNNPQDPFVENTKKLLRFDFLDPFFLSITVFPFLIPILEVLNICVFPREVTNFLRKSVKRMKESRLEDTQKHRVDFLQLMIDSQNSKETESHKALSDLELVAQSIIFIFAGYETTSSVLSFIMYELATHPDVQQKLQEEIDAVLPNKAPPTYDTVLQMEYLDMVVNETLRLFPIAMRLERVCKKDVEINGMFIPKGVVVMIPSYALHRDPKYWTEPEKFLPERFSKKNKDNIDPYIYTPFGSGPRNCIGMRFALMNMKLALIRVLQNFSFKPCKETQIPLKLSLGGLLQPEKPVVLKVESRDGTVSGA

With `COc1c2c(cc3c1-c1c(cc4c(c1OC)OCO4)CC(C)C(C)C3)OCO2` (stereo not given), the Potency entry in assay [1], in assay [2], in assay [3], in [4], in [5] and in assay [6] was “inactive” each time. Besides, the Potency entry in [7] and in assay [8] was “inactive” each time.

Regarding `Nc1nc(-n2cc(C(=O)O)c(=O)c3cc(F)c(N4CC(O)C4)c(Cl)c32)c(F)cc1F`, the Potency entry in [1], in assay [4], in assay [5] and in assay [8] was “inactive” in each case. Further, the activity in assay [9] was -21.4%; in assay [11], -1.6%; in assay [12], -1.85%. The same molecule gave an activity change, negative = inhibition in assay [10] of 0.345%.

With `Cc1cc(C)cc(C(=O)NOCCCCCC(=O)NO)c1`, the Potency in assay [1] is 0.409 µM (active). For the same molecule, the Potency result in [2], in assay [3], in [4], in assay [5], in assay [7] and in [8] was “inactive” each time.

As for `[N-]=[N+]=N[C@]1(CO)O[C@@H](n2ccc(=O)[nH]c2=O)[C@@H](O)[C@@H]1O`, the Potency result in assay [1], in assay [2], in [3], in assay [4], in assay [5] and in [6] was “inactive” throughout. For the same molecule, the Potency entry in assay [7] and in [8] was “inactive” in each case.

On to `CC[C@]1(O)CC2CN(CCc3c([nH]c4ccccc34)[C@@](C(=O)OC)(c3cc4c(cc3OC)N(C)[C@H]3[C@@](O)(C(=O)OC)[C@H](OC(C)=O)[C@]5(CC)C=CCN6CC[C@]43[C@@H]65)C2)C1` (stereo not given in full), for which the Potency in assay [1] is 45.9 nM (active) and 372 nM (active). The outcome in assay [13] is “inactive”. In addition, the Potency entry in assay [3], in assay [4], in [5], in assay [6] and in assay [7] was “inactive” throughout.

Take `CC(C)=CCC[C@](C)(O)[C@H]1CC[C@]2(C)[C@@H]1[C@H](O)CC1[C@@]3(C)CC[C@H](O)C(C)(C)[C@@H]3[C@@H](O[C@@H]3O[C@H](CO)[C@@H](O)[C@H](O)[C@H]3O[C@@H]3O[C@H](CO)[C@@H](O)[C@H](O)[C@H]3O)C[C@]12C` (stereo not given in full): the Potency result in [1], in assay [3], in assay [4], in assay [5], in assay [6] and in assay [8] was “inactive” throughout. Besides, the outcome in assay [14], in assay [15], in assay [16], in assay [17], in assay [18] and in assay [19] was “inactive” in each case.

Regarding `COc1ccc(C(=O)C2CCN(CC(=O)N(Cc3nc4c(c(=O)[nH]3)COCC4)CC3CC3)CC2)cc1`, the Potency result in assay [1], in assay [2], in [3], in assay [4], in assay [5] and in assay [6] was “inactive” throughout. Moreover, the Potency entry in assay [7] and in assay [8] was “inactive” each time.

Take `CN(CCc1ccc(Nc2ncc(-c3cccnc3)s2)cc1)Cc1ccccc1`: the Potency in assay [1] is 9.16 µM (active). Moreover, the activity was -0.695% in assay [9], -47.4% in [11] and -13.5% in assay [12]. The activity change, negative = inhibition in assay [10] stood at 0%. For the same molecule, the Potency result in assay [4], in assay [5] and in [7] was “inactive” throughout.

As to `C[C@H](NC(=O)CCc1nc2ccccc2c(=O)[nH]1)c1ccccc1`, the Potency entry in assay [1], in assay [2], in [20], in assay [3], in [4] and in assay [5] was “inactive” in each case. Also, the Potency entry in [6] and in assay [8] was “inactive” in each case.

As to `CC(C)c1cc(C(=O)N2CC[C@H](NC(=O)C3CC3)C2)n[nH]1`, the Potency entry in assay [1], in assay [2], in [3], in [4], in assay [5] and in assay [6] was “inactive” in each case. The Potency entry in assay [7] and in assay [8] was “inactive” throughout.

Regarding `CCCC(=O)NCCc1csc(-c2ccc(Cl)cc2)n1`, the Potency in [1] was 18.3 µM (active). The Potency entry in assay [3], in [4], in [5], in assay [6] and in assay [7] was “inactive” in each case.

`CC(=O)N1CCN(C(=O)Cc2ccc(Nc3ncc(F)c(Nc4ccc(C(=O)Nc5ccccc5Cl)cc4)n3)cc2)CC1`: the Potency in assay [1] is 2.05 µM (active). In addition, the Potency entry in [3], in assay [4], in assay [5], in [6] and in assay [7] was “inactive” throughout.

Consider `CC(C)=CCC/C(C)=C/CO[C@@H]1O[C@H](CO)[C@@H](OC(=O)/C=C/c2ccc(O)cc2)[C@H](O[C@@H]2O[C@@H](C)[C@H](O)[C@@H](O)[C@H]2O)[C@H]1O`, for which the Potency result in assay [1], in assay [3], in [4], in [5], in assay [6] and in [7] was “inactive” each time.

The record behind these values is PubChem BioAssay (NCATS).
